# Results reported in publication PMC11062922 (Nature Chemical Biology, 2023).
# Read-outs that look alike come from different tables or passages of the source.
# Legend:
# MAP3K5 = settings: read-out: apparent Kd, n = 1
# MAPK10 = settings: read-out: apparent Kd, n = 1
substance,measurement,setting,value
Lestaurtinib,potency estimated from few doses,"MAP3K5; compound concentrations:100 nM and 1000 nM (sheet 'Lestaurtinib' of Supplementary Table 1),run:Lestaurtinib_02487_R1,Plate:MR012",1.21 µM
same,potency estimated from few doses,"MAP3K5; compound concentrations:100 nM and 1000 nM (sheet 'Lestaurtinib' of Supplementary Table 1),run:Lestaurtinib_02566_R1,Plate:MR014",0.946 µM
same,potency estimated from few doses,"MAP3K5; compound concentrations:100 nM and 1000 nM (sheet 'Lestaurtinib' of Supplementary Table 1),run:Lestaurtinib_02572_R3,Plate:MR015",1.62 µM
same,potency estimated from few doses,"MAP3K5; compound concentrations:100 nM and 1000 nM (sheet 'Lestaurtinib' of Supplementary Table 1),run:Lestaurtinib_02577_R1,Plate:MR016",1.36 µM
same,potency estimated from few doses,"MAP3K5; compound concentrations:100 nM and 1000 nM (sheet 'Lestaurtinib' of Supplementary Table 1),run:Lestaurtinib_02584_R2,Plate:MR017",1.3 µM
same,potency estimated from few doses,"MAP3K5; compound concentrations:100 nM and 1000 nM (sheet 'Lestaurtinib' of Supplementary Table 1),run:Lestaurtinib_02584_R3,Plate:MR017",1.36 µM
same,potency estimated from few doses,"MAP3K5; compound concentrations:100 nM and 1000 nM (sheet 'Lestaurtinib' of Supplementary Table 1),run:Lestaurtinib_02601_R1,Plate:MR018",1.7 µM
same,potency estimated from few doses,"MAP3K5; compound concentrations:100 nM and 1000 nM (sheet 'Lestaurtinib' of Supplementary Table 1),run:Lestaurtinib_02601_R2,Plate:MR018",1.46 µM
same,potency estimated from few doses,"MAP3K5; compound concentrations:100 nM and 1000 nM (sheet 'Lestaurtinib' of Supplementary Table 1),run:Lestaurtinib_02606_R1,Plate:MR019",1.44 µM
same,potency estimated from few doses,"MAP3K5; compound concentrations:100 nM and 1000 nM (sheet 'Lestaurtinib' of Supplementary Table 1),run:Lestaurtinib_02606_R3,Plate:MR019",1.35 µM
same,potency estimated from few doses,"MAP3K5; compound concentrations:100 nM and 1000 nM (sheet 'Lestaurtinib' of Supplementary Table 1),run:Lestaurtinib_02624_R1,Plate:MR020",1.44 µM
same,potency estimated from few doses,"MAP3K5; compound concentrations:100 nM and 1000 nM (sheet 'Lestaurtinib' of Supplementary Table 1),run:Lestaurtinib_02624_R2,Plate:MR020",0.998 µM
same,potency estimated from few doses,"MAP3K5; compound concentrations:100 nM and 1000 nM (sheet 'Lestaurtinib' of Supplementary Table 1),run:Lestaurtinib_02724_R1,Plate:MR021",0.998 µM
same,potency estimated from few doses,"MAP3K5; compound concentrations:100 nM and 1000 nM (sheet 'Lestaurtinib' of Supplementary Table 1),run:Lestaurtinib_02741_R1,Plate:MR023",0.916 µM
same,potency estimated from few doses,"MAP3K5; compound concentrations:100 nM and 1000 nM (sheet 'Lestaurtinib' of Supplementary Table 1),run:Lestaurtinib_02765_R1,Plate:MR026",1.49 µM
same,potency estimated from few doses,"MAP3K5; compound concentrations:100 nM and 1000 nM (sheet 'Lestaurtinib' of Supplementary Table 1),run:Lestaurtinib_02765_R3,Plate:MR026",1.83 µM
same,potency estimated from few doses,"MAP3K5; compound concentrations:100 nM and 1000 nM (sheet 'Lestaurtinib' of Supplementary Table 1),run:Lestaurtinib_02766_R2,Plate:MR027",1.15 µM
same,potency estimated from few doses,"MAP3K5; compound concentrations:100 nM and 1000 nM (sheet 'Lestaurtinib' of Supplementary Table 1),run:Lestaurtinib_02766_R3,Plate:MR027",0.942 µM
same,potency estimated from few doses,"MAP3K5; compound concentrations:100 nM and 1000 nM (sheet 'Lestaurtinib' of Supplementary Table 1),run:Lestaurtinib_02768_R1,Plate:MR028",1.15 µM
same,potency estimated from few doses,"MAP3K5; compound concentrations:100 nM and 1000 nM (sheet 'Lestaurtinib' of Supplementary Table 1),run:Lestaurtinib_02768_R3,Plate:MR028",0.923 µM
same,potency estimated from few doses,"MAP3K5; compound concentrations:100 nM and 1000 nM (sheet 'Lestaurtinib' of Supplementary Table 1),run:Lestaurtinib_02795_R2,Plate:MR022",1.34 µM
same,potency estimated from few doses,"MAP3K5; compound concentrations:100 nM and 1000 nM (sheet 'Lestaurtinib' of Supplementary Table 1),run:Lestaurtinib_02802_R3,Plate:MR029",0.687 µM
same,potency estimated from few doses,"MAP3K5; compound concentrations:100 nM and 1000 nM (sheet 'Lestaurtinib' of Supplementary Table 1),run:Lestaurtinib_03172_R1,Plate:MR031",1.31 µM
same,potency estimated from few doses,"MAP3K5; compound concentrations:100 nM and 1000 nM (sheet 'Lestaurtinib' of Supplementary Table 1),run:Lestaurtinib_03172_R3,Plate:MR031",1.57 µM
same,potency estimated from few doses,"MAP3K5; compound concentrations:100 nM and 1000 nM (sheet 'Lestaurtinib' of Supplementary Table 1),run:Lestaurtinib_03260_R1,Plate:MR033",1.75 µM
same,potency estimated from few doses,"MAP3K5; compound concentrations:100 nM and 1000 nM (sheet 'Lestaurtinib' of Supplementary Table 1),run:Lestaurtinib_03260_R2,Plate:MR033",1.46 µM
same,potency estimated from few doses,"MAP3K5; compound concentrations:100 nM and 1000 nM (sheet 'Lestaurtinib' of Supplementary Table 1),run:Lestaurtinib_03260_R3,Plate:MR033",1.58 µM
same,potency estimated from few doses,"MAPK10; compound concentrations:100 nM and 1000 nM (sheet 'Lestaurtinib' of Supplementary Table 1),run:Lestaurtinib_02339_R2,Plate:MR001",0.617 µM
same,potency estimated from few doses,"MAPK10; compound concentrations:100 nM and 1000 nM (sheet 'Lestaurtinib' of Supplementary Table 1),run:Lestaurtinib_02339_R3,Plate:MR001",1.15 µM
same,potency estimated from few doses,"MAPK10; compound concentrations:100 nM and 1000 nM (sheet 'Lestaurtinib' of Supplementary Table 1),run:Lestaurtinib_02364_R2,Plate:MR002",0.618 µM
same,potency estimated from few doses,"MAPK10; compound concentrations:100 nM and 1000 nM (sheet 'Lestaurtinib' of Supplementary Table 1),run:Lestaurtinib_02364_R3,Plate:MR002",0.801 µM
same,potency estimated from few doses,"MAPK10; compound concentrations:100 nM and 1000 nM (sheet 'Lestaurtinib' of Supplementary Table 1),run:Lestaurtinib_02367_R1,Plate:MR003",1.62 µM
same,potency estimated from few doses,"MAPK10; compound concentrations:100 nM and 1000 nM (sheet 'Lestaurtinib' of Supplementary Table 1),run:Lestaurtinib_02367_R3,Plate:MR003",0.623 µM
same,potency estimated from few doses,"MAPK10; compound concentrations:100 nM and 1000 nM (sheet 'Lestaurtinib' of Supplementary Table 1),run:Lestaurtinib_02407_R1,Plate:MR005",0.932 µM
same,potency estimated from few doses,"MAPK10; compound concentrations:100 nM and 1000 nM (sheet 'Lestaurtinib' of Supplementary Table 1),run:Lestaurtinib_02407_R2,Plate:MR005",0.763 µM
same,potency estimated from few doses,"MAPK10; compound concentrations:100 nM and 1000 nM (sheet 'Lestaurtinib' of Supplementary Table 1),run:Lestaurtinib_02407_R3,Plate:MR005",1.46 µM
same,potency estimated from few doses,"MAPK10; compound concentrations:100 nM and 1000 nM (sheet 'Lestaurtinib' of Supplementary Table 1),run:Lestaurtinib_02422_R1,Plate:MR006",0.575 µM
same,potency estimated from few doses,"MAPK10; compound concentrations:100 nM and 1000 nM (sheet 'Lestaurtinib' of Supplementary Table 1),run:Lestaurtinib_02422_R2,Plate:MR006",0.964 µM
same,potency estimated from few doses,"MAPK10; compound concentrations:100 nM and 1000 nM (sheet 'Lestaurtinib' of Supplementary Table 1),run:Lestaurtinib_02422_R3,Plate:MR006",0.609 µM
same,potency estimated from few doses,"MAPK10; compound concentrations:100 nM and 1000 nM (sheet 'Lestaurtinib' of Supplementary Table 1),run:Lestaurtinib_02437_R1,Plate:MR007",0.865 µM
same,potency estimated from few doses,"MAPK10; compound concentrations:100 nM and 1000 nM (sheet 'Lestaurtinib' of Supplementary Table 1),run:Lestaurtinib_02437_R2,Plate:MR007",0.838 µM
same,potency estimated from few doses,"MAPK10; compound concentrations:100 nM and 1000 nM (sheet 'Lestaurtinib' of Supplementary Table 1),run:Lestaurtinib_02443_R3,Plate:MR009",0.798 µM
same,potency estimated from few doses,"MAPK10; compound concentrations:100 nM and 1000 nM (sheet 'Lestaurtinib' of Supplementary Table 1),run:Lestaurtinib_02473_R1,Plate:MR010",0.97 µM
same,potency estimated from few doses,"MAPK10; compound concentrations:100 nM and 1000 nM (sheet 'Lestaurtinib' of Supplementary Table 1),run:Lestaurtinib_02473_R2,Plate:MR010",0.755 µM
same,potency estimated from few doses,"MAPK10; compound concentrations:100 nM and 1000 nM (sheet 'Lestaurtinib' of Supplementary Table 1),run:Lestaurtinib_02473_R3,Plate:MR010",0.882 µM
